Measurements taken from PubChem BioAssay.
The other results are listed elsewhere or left out. Calls of active or inactive are those of the source.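 Rule for the calls, unless noted: active = mean inhibition above about 50% in the one-dose retest (limit read from the data); inactive = the rest.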

Experiments:
[1] = activators of apoptotic CHOP UPR arm, confirmation, cell-based, CHO-CHOP luciferase reporter, single concentration (AID 463112; in the data active = activation above about 33%;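 note: 0% = DMSO wells and 100% = tunicamycin 10 µg/mL wells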); settings: CHO-CHOP cells, CHOP-luciferase reporter luminescence; at 10 µM; stronger effect = higher value; percent of tunicamycin response, DMSO as zero
[2] = molecular target: Sentrin-specific protease 8 (Homo sapiens) (UniProt Q96LD8); test: SENP8 protease inhibitors, retest, confirmation, biochemical, luminescence, single concentration (AID 488912;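 active = mean inhibition across replicates above about 50%, limit read from the data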); settings: Recombinant SENP8, Z-RLRGG-aminoluciferin luminescence, 60 min; at 12.5 µM; stronger effect = higher value
Sequence of Sentrin-specific protease 8 (Homo sapiens) (Q96LD8 whole entry, looked up): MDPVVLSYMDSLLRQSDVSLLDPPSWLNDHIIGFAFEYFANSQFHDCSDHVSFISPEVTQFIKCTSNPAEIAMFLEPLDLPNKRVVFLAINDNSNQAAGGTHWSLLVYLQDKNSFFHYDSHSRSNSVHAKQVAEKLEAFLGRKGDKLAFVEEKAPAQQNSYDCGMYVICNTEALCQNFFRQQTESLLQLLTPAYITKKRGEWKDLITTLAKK

[3] = molecular target: Sentrin-specific protease 6 (Homo sapiens) (UniProt Q9GZR1); test: SENP6 protease inhibitors, confirmation, biochemical, luminescence, single concentration (AID 488915); settings: recombinant SENP6, Z-RLRGG-aminoluciferin luminescence; at 12.5 µM; stronger effect = higher value
Sequence of Sentrin-specific protease 6 (Homo sapiens) (Q9GZR1 628-1112 limits assumed): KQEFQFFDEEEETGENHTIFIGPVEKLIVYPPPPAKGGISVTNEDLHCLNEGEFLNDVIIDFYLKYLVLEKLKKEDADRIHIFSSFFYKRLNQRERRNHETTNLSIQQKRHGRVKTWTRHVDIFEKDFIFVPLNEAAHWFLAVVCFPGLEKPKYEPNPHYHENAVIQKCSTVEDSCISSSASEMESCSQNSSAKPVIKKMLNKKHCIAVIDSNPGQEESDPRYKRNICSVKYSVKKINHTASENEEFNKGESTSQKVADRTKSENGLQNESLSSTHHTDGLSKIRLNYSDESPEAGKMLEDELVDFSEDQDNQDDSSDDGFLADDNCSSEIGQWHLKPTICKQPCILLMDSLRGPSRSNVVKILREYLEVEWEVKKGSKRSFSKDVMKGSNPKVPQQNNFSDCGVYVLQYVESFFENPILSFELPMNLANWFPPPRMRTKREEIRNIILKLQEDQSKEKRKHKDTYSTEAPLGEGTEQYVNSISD

[4] = molecular target: Sentrin-specific protease 7 (Homo sapiens) (UniProt Q9BQF6); test: SENP7 protease inhibitors, retest, confirmation, biochemical, luminescence, single concentration (AID 488917); settings: recombinant SENP7, Z-RLRGG-aminoluciferin luminescence, 40 min; at 12.5 µM; stronger effect = higher value
Sequence of Sentrin-specific protease 7 (Homo sapiens) (Q9BQF6 706-1050 limits assumed): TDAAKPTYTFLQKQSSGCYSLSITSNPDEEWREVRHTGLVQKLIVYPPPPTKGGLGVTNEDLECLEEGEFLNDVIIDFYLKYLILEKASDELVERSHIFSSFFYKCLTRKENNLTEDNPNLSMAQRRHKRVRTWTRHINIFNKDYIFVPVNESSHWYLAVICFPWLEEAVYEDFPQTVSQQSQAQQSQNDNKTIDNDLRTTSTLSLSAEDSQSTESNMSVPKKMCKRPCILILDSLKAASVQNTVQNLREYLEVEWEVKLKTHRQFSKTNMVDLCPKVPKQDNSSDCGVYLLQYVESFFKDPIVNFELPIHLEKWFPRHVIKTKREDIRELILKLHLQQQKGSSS

Caspase-3 (Homo sapiens) = Caspase-3 (Homo sapiens) (UniProt P42574); test: caspase-3 protease inhibitors, confirmation, selectivity assay for SENP inhibitor project, biochemical, single concentration (AID 488918;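 active = mean inhibition above about 50%, limit read from the data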;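 note: plate controls were enzyme with DMSO for no effect and wells without caspase-3 for full effect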); settings: purified caspase-3, Z-DEVD-aminoluciferin luminescence, 60 min; at 12.5 µM; stronger effect = higher value
Sequence of Caspase-3 (Homo sapiens) (P42574 28-227 limits assumed): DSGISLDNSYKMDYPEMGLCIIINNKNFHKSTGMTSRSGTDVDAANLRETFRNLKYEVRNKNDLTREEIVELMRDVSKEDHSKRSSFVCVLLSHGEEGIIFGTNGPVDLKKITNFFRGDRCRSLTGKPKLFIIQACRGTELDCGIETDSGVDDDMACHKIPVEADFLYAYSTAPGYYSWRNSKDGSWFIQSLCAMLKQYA

[5] = luciferase luminescence interference by compounds, confirmation, artefact control for SENP inhibitor project, biochemical, single concentration, SENP8 reaction pre-completed (AID 488919;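 active = mean inhibition above about 50% when retested at one dose, limit read from the data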;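 note: plate controls were DMSO wells with completed reaction for no effect and substrate without enzyme for full effect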); settings: Pre-incubated SENP8/Z-RLRGG-aminoluciferin, at 12.5 µM, stronger effect = higher value
[6] = molecular target: Tumor necrosis factor receptor superfamily member 10B (Homo sapiens) (UniProt O14763); test: caspase-8 TRAIL sensitization, hit retest, confirmation, cell-based, NB7+caspase-8, with/without TRAIL, luminescence panel (AID 651596; in the data active = activity above about 50%); settings: NB7 neuroblastoma + caspase-8, TRAIL sensitization, luminescence viability, with TRAIL, mean of runs, at 10 µM, stronger effect = higher value
Sequence of Tumor necrosis factor receptor superfamily member 10B (Homo sapiens) (O14763 whole entry, looked up): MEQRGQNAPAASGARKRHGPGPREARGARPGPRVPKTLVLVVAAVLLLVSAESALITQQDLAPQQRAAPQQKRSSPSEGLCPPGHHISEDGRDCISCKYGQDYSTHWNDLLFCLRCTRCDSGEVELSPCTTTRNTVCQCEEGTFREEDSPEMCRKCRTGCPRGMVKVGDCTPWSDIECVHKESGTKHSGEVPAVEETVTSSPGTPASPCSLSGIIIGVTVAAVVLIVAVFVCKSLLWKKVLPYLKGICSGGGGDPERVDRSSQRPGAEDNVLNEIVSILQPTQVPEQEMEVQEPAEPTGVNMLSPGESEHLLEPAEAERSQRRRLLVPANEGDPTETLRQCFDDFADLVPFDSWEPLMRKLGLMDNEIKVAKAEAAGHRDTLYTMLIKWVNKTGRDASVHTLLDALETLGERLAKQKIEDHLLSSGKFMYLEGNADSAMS

[7] = as above; settings: NB7 neuroblastoma + caspase-8, without TRAIL, luminescence viability, without TRAIL, mean of runs, at 10 µM
[8] = inhibition of Brca1/Bard1 split-luciferase complementation, confirmation, counter-screen for Mdm2/MdmX interaction inhibitor project, luminescence, single concentration (AID 504668; call rule not given here); settings: Brca1/Bard1 bimolecular luciferase complementation counterscreen, at 8 µM, stronger effect = higher value
[9] = inhibitors of PAF-induced NF-kB signaling, retest, confirmation, cell-based, GFP fluorescence, single concentration (AID 602472; in the data active = inhibition above about 40%;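 note: stimulus PAF is a Pseudomonas aeruginosa filtrate and not platelet activating factor; plate controls were DMSO wells with stimulus for no effect and unstimulated DMSO wells for full effect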); settings: KKLEB CF airway cells, overnight, at 5 µM, stronger effect = higher value
[10] = HIF-2a reporter inhibitor retest, confirmation, luminescence, 786-0 RCC cells (AID 651580;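 active = mean inhibition across four replicates of at least 40 percent at the single tested concentration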); settings: HIF-2a luciferase reporter luminescence, overnight, at 18.8 µM, stronger effect = higher value
[11] = HIF-1a luciferase reporter signal reduction – MiaPaCa-2 cells, single concentration, counter-screen for HIF-2a inhibitor project, confirmation (AID 651589;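 active = mean inhibition of the reporter signal across four replicates at the single tested dose of 50% or more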); settings: MiaPaCa-2 HIF-1a luciferase reporter, desferoxamine, overnight; at 18.8 µM; stronger effect = higher value

Cc1ccc(Cc2cnc(NC(=O)/C(C#N)=C/c3ccc(-c4cccc([N+](=O)[O-])c4)o3)s2)cc1
active: activation [1] 61.4%

CCOC(=O)c1cnc(Nc2nc3ccccc3o2)nc1CSC(=S)N1CCCCC1
active: activation [1] 92.7%

CCCCOc1ccc(-c2nnc(-c3ccco3)o2)cc1
inactive: inhibition [2] 37.7% | inhibition [3] 44.6% | inhibition [4] 41.1% | inhibition (Caspase-3 (Homo sapiens)) 12.6% | inhibition [5] 2%

CCSc1nnc(NC(=O)c2ccc(C)cc2)s1
inactive: inhibition [2] 33.7% | inhibition [3] 23.5% | inhibition (Caspase-3 (Homo sapiens)) 27.1% | inhibition [5] 2%
active: inhibition [4] 51.1%

O=C(Nc1ccc(OC(F)(F)F)cc1)c1ccc2c(c1)no[n+]2[O-]
96.8%: activity [7]
inactive: activation [1] 24.4%
90%: activity [6]

Cc1nn2cc(-c3ccc(Cl)cc3)cnc2c1Br
inactive: inhibition [2] 17.8% | inhibition [3] 15.7% | inhibition [4] 30.8% | inhibition (Caspase-3 (Homo sapiens)) 28.5% | inhibition [5] 9%

C/C(=N\NC(=O)c1ccoc1C)c1ccccc1O
active: inhibition [4] 80.7% | inhibition (Caspase-3 (Homo sapiens)) 77.3% | inhibition [5] 63%
inactive: inhibition [2] 38.5% | inhibition [3] 36.8%

COc1cc(NC(=O)COC(=O)c2ccc([N+](=O)[O-])s2)cc(OC)c1OC
inactive: inhibition [4] 45.8% | inhibition (Caspase-3 (Homo sapiens)) 18.4% | inhibition [5] 0.3%
active: inhibition [2] 79.5% | inhibition [3] 86.7%

Cc1cc(N=Nc2ccc3ccccc3c2)ccc1O
active: inhibition [2] 98.3% | inhibition [3] 98.9% | inhibition [4] 102% | inhibition (Caspase-3 (Homo sapiens)) 85.7% | inhibition [5] 76.6%

Cc1ccc(S(=O)(=O)Nc2nc3ccccc3nc2N2CCc3ccccc3C2)cc1
inactive: inhibition [2] -9.3% | inhibition [3] -1.3% | inhibition [4] -5.2% | inhibition (Caspase-3 (Homo sapiens)) 4.5% | inhibition [5] 4.3%

C=CCNC(=S)N1CCN(CCN=Cc2c(C)[nH]n(-c3ccc([N+](=O)[O-])cc3)c2=O)CC1
inactive: inhibition [2] 0.7% | inhibition [3] 21.1% | inhibition [4] 28% | inhibition [5] 16.9%
active: inhibition (Caspase-3 (Homo sapiens)) 56.6%

O=C1C(=O)N(CCCN2CCOCC2)C(c2ccc([N+](=O)[O-])cc2)/C1=C(\O)c1ccc2c(c1)OCCO2 (stereo not drawn)
inactive: inhibition [2] -13.1% | inhibition [3] -8.9% | inhibition [4] -9% | inhibition (Caspase-3 (Homo sapiens)) -4.4% | inhibition [5] -12.5%

CN(CCO)c1ccc(/C=N/Nc2nncc3ccccc23)cc1
active: inhibition [2] 98.7% | inhibition [3] 99.7% | inhibition [4] 103% | inhibition (Caspase-3 (Homo sapiens)) 98.7% | inhibition [5] 93.4%

O=C(Nc1cc2ccccc2oc1=O)C1CCCCC1
inactive: inhibition [2] 8.2% | inhibition [3] 4.9% | inhibition [4] 19.1% | inhibition (Caspase-3 (Homo sapiens)) 20.1% | inhibition [5] 3.7%

O=C(CCl)Nc1cccc(CP(=O)(c2ccccc2)c2ccccc2)c1
active: activation [1] 34% | inhibition [8] 27.6% | inhibition [11] 51.3%
inactive: inhibition [9] -20.6% | inhibition [10] 22.9%

O=C(/C(=C/c1cccc(Cl)c1)c1nc2ccccc2[nH]1)c1ccccc1
active: activation [1] 115% | inhibition [11] 105%
inactive: inhibition [10] 26.3%

CCOC(=O)/C(C#N)=C/c1ccc(N2CCCCC2)cc1
inactive: inhibition [2] 25.6% | inhibition [3] 34.1% | inhibition (Caspase-3 (Homo sapiens)) 30.2% | inhibition [5] 10.6%
active: inhibition [4] 65%

Cc1ccc(S(=O)(=O)C(C#N)c2nc3ccccc3nc2N2CCCC2)cc1C (stereo not drawn)
inactive: inhibition [2] 6.9% | inhibition [3] 9.5% | inhibition [4] 4.3% | inhibition (Caspase-3 (Homo sapiens)) 4.2% | inhibition [5] 3%

Brc1ccc(-c2nnc(-c3ccccc3)o2)o1
active: inhibition [3] 50.8% | inhibition [4] 80.1% | inhibition (Caspase-3 (Homo sapiens)) 62.9%
inactive: inhibition [2] 25.1% | inhibition [5] 19.1%

Cc1cccc(/C=N/NC(=O)CNc2cccc3ccccc23)n1
inactive: inhibition [2] 13.1% | inhibition [3] 12.9% | inhibition [4] 3.9% | inhibition (Caspase-3 (Homo sapiens)) -0.3% | inhibition [5] 1.6%

Nc1ncc(-c2cc3ccccc3oc2=O)s1
active: inhibition [2] 92.7% | inhibition [3] 92.8% | inhibition [4] 102% | inhibition (Caspase-3 (Homo sapiens)) 94.6% | inhibition [5] 91.7%

O=C(Nc1nc2ccc([N+](=O)[O-])cc2s1)c1ccncc1
inactive: inhibition [2] 16% | inhibition [3] 17.5% | inhibition [4] 15.1% | inhibition (Caspase-3 (Homo sapiens)) 7.6% | inhibition [5] 15.8%
